# The list is not random: actives were taken first. Their share in the collection is about 18%.
# HepG2 viability – HepG2 cytotoxicity, counter-screen for TGF-b inhibitors. 410,000 tested, 0.76% active. AID 588856. Potency, µM (titrated, usually from 46.1 µM), for the others: top-dose activity change, negative = cytotoxicity, hits mostly cytotoxic. HepG2 CAGA-GFP viability, ATP luminescence, 18 h; also: potency is read from the fitted curve at half-maximal effect
#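 HepG2 CAGA-GFP cells (1000/well, DMEM with 1% FBS) received compound, then TGF-beta at 500 pg/mL final, and were incubated 18 hours at 37 degrees C. Viability was read by CellTiter-Glo luminescence. Media-only wells were set as complete cell-killing and DMSO as no toxicity.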
# DT40 TDP1 no CPT – qHTS for Inhibitors of human tyrosyl-DNA phosphodiesterase 1 (TDP1): qHTS in cells in absence of CPT | DT40 Tdp1-/- hTDP1 cells, no CPT, ATP luminescence, 48 h | Potency, µM (top dose mostly 46.2 µM), inactives show at the highest dose activity change, negative = growth inhibition, usual class: inhibitors | 420,000 tested, 15% active | AID 686978, 2013; also: potency is read from the fitted curve at half-maximal effect; % is scaled to controls: 0 for no effect and ±100 for the full control effect; nearly all actives have a fitted effect of over 55% in size
#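 Stably hTDP1-transfected Tdp1-null chicken DT40 cells were treated with library compounds minus camptothecin and grown for at least 48 hr at 37 °C, after which cellular ATP was quantified by luminescence.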
# IL-1B inflam inh – blocks inflammasome-driven IL-1 beta release. THP-1 LPS/ATP IL-1B secretion, AlphaLISA, 16 h; hits give low values. activity change, % at 57.5 µM. 360,000 tested, 4.7% active. AID 743279; in the data active = activity change below about -50%; inconclusive = mostly about -30% to -49%; also: % is scaled to controls: 0 for no effect and ±100 for the full control effect
#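 Secreted IL-1B measured by AlphaLISA bead assay after 16 h compound exposure of THP-1 cells; compounds (final up to 57.5 uM) added 1 h before LPS (250 ng/mL) and ATP (1.25 mM) stimulation; lower signal means less secretion.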
# TGFb inhibitor – blocks TGF-b signaling; 410,000 tested, 1.2% active; Potency, µM (series often up to 46.1 µM), without a hit: at the top dose activity, negative = inhibition, actives largely listed as inhibitors; HepG2 CAGA-GFP TGF-b/SMAD3 reporter, GFP fluorescence, 18 h; TGF-beta stimulated, 500 pg/mL final; also: potency is read from the fitted curve at half-maximal effect; % is scaled to controls: 0 for no effect and ±100 for the full control effect; nearly all actives have a fitted effect of over 65% in size
#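 Per well, imaged GFP fluorescence of HEPG2 CAGA-GFP cells gives the signal; cells get compound, then TGF-beta (500 pg/mL final), 18 h at 37 degrees C; %Activity versus -TGF-beta and +DMSO controls.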
# TDP1 block – blocks human tyrosyl-DNA phosphodiesterase 1; 350,000 tested, 0.28% active; recombinant TDP1, AlphaScreen DNA substrate cleavage; Potency, µM (doses to about 130 µM), for inactives: at the highest dose activity change, negative = inhibition, most hits filed as inhibitors; Q9NUW8; also: potency is read from the fitted curve at half-maximal effect; % is scaled to controls: 0 for no effect and ±100 for the full control effect; nearly all actives have a fitted effect of over 40% in size
# Target sequence (Q9NUW8 whole entry, looked up): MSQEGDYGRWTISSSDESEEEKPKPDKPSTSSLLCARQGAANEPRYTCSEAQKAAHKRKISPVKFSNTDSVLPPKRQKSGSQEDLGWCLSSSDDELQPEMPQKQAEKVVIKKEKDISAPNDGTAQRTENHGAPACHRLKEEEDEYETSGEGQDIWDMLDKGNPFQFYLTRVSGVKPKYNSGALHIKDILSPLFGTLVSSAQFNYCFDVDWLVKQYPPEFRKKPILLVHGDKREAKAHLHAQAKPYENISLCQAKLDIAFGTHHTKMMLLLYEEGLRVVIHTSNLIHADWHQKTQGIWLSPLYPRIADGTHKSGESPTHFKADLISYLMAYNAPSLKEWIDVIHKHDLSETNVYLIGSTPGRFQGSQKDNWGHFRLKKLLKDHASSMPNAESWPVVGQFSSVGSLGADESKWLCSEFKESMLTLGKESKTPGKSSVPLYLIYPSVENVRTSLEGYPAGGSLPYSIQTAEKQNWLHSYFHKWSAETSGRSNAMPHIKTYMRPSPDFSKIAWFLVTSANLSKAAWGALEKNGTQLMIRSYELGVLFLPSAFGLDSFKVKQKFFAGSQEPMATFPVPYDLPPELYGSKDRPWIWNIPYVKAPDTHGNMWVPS
#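 Signal: AlphaScreen proximity between streptavidin donor and anti-FITC acceptor beads on intact substrate. Reaction: Tdp1 1 nM, substrate 15 nM final, 5 min RT after 15 min compound preincubation.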
# DT40 TDP1 CPT – DT40-hTDP1 cell growth loss with CPT. chicken DT40 Tdp1-/-;hTDP1 cells + 20 nM CPT, ATP luminescence, 48 h. Potency, µM (titrated, usually from 46.2 µM), without a hit: top-dose activity change, negative = growth inhibition, usual class: inhibitors. 420,000 tested, 12% active. AID 686979; also: potency is read from the fitted curve at half-maximal effect; % is scaled to controls: 0 for no effect and ±100 for the full control effect; nearly all actives have a fitted effect of over 55% in size
#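 Chicken DT40 Tdp1-/- cells complemented with human TDP1, 400 cells/well, exposed to compounds plus 20 nM camptothecin for at least 48 h at 37 C; viability read as ATP content by CellTiter-Glo luminescence.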
# Active calls of the source: *; i = inactive; ? = inconclusive; . = no result given; [ ] = dose if it differs, or a comment. Unless noted, calls follow the shape of the dose curve; as a rule, active = well fitted curve in the direction sought with a large enough effect; inconclusive = small, poorly fitted or top-dose-only effect, or another doubt; inactive = no such curve, though single readings can be large; an effect the other way counts as inactive or inconclusive.
SMILES,HepG2 viability,DT40 TDP1 no CPT,IL-1B inflam inh,TGFb inhibitor,TDP1 block,DT40 TDP1 CPT
COc1cc(-c2nc(S(=O)(=O)c3ccc(Br)cc3)c(N3CCOCC3)o2)cc(OC)c1OC,-28%,8.2µM*,.,-32%,7%,12µM*
CCN(CC(=O)Nc1cccc(OC)c1)CC(=O)Nc1ccc(Br)c(C)c1,-89%,-6%,-68*,?,.,?
COc1ccc2[nH]c(C)c(CCNC(=S)Nc3ccc(F)cc3)c2c1,-8%,23µM*,-30,?,8%,16µM*
Cc1c(C(=O)OC2CCC(C)CC2)[nH]c2c1C(=O)CC(c1ccc(N(C)C)cc1)C2 (centres undefined),-6%,-16%,.,28%,2%,-19%
Cc1ccc(NC(=O)/C=C/c2ccco2)cc1F,-31%,9.2µM*,.,-2%,-12%,7.3µM*
O=C(CN1C2=NCCN2c2ccccc21)c1ccc2c(c1)OCO2,-8%,?,-81*,-25%,4%,?
CC(=O)c1ccc(S(=O)(=O)N2CCN(CC(=O)Nc3ccnn3C3CCCC3)CC2)cc1,-4%,-11%,43,4%,.,-6%
CCOC(=O)N1CCC(n2c(SCC(=O)NCc3ccccc3)nc3ccccc3c2=O)CC1,-12%,21µM*,-27,4%,7%,23µM*
COc1ccc(S(=O)(=O)N2CCOCC2)cc1NC(=O)c1cccs1,2%,28%,10,-4%,3%,9%
COc1ccc(Cl)cc1NC(=O)NCC1CCN(C(=O)OC(C)(C)C)CC1,19%,-15%,-55*,-25%,3%,-7%
COc1ccc(Cl)cc1NC(=O)NCCN1CCCCC1,-4%,-10%,-27,0%,-3%,-1%
COc1ccc(S(=O)(=O)NCCc2csc(-c3ccc(F)cc3)n2)cc1,-15%,15µM*,.,?,-3%,12µM*
Cc1ccc(NC(=O)C2C3C=CC4(O3)C2C(=O)N(CCCN2CCCC(C)C2)C4C(=O)NC2CCCCC2)cc1 (centres undefined),-24%,-7%,-9,1%,6%,12%
O=C(Nc1cc(Cl)ncn1)c1ccccc1,20%,14%,-63*,24%,.,18%
Nc1ccccc1Nc1cc(-c2ccccc2)nn1-c1cccc(Cl)c1,-17%,?,-52*,-2%,7%,-15%
CCOc1ccccc1NC(=O)c1ccc(F)c(S(=O)(=O)N2CCN(c3ccc(F)cc3)CC2)c1,6%,?,.,1%,8%,?
O=C(O)CCCc1ccc2c(c1)CCc1ccccc1-2,-4%,-10%,35,-15%,-3%,?
COc1cc(/C=N\NC(=O)c2ccc(Cn3nc([N+](=O)[O-])c(Cl)c3C)o2)ccc1O,-16%,?,-11,-10%,2%,-5%
O=C(c1cc(COc2ccc(F)cc2F)on1)N1CCCC(c2ccccc2)C1 (centres undefined),-7%,?,?,-7%,.,-18%
CC(C)(C)c1ccc(C(=O)Nc2cccnc2)cc1,-21%,?,-15,-11%,.,?
O=C(CN1C2=NCCCN2c2ccccc21)c1ccc(Cl)cc1Cl,-61%,15µM*,-19,?,10%,21µM*
Cc1ccc(C)c(-c2cc(C(=O)NN3CCOCC3)c3ccccc3n2)c1,-1%,?,15,0%,-3%,-7%
CCOc1ccc(CCNC(=O)C2=C(C)C(=O)OC23CCCCC3)cc1,-19%,-12%,.,.,3%,-27%
O=C(CC12CC3CC(CC(C3)C1)C2)Nc1ccccc1N1CCOCC1,-17%,10µM*,-5,-7%,-14%,?
CCOc1ccc(C(C(=O)NC2CCCC2)N(C(=O)c2snc(C(N)=O)c2N)c2cccc(O)c2)cc1 (centres undefined),10%,16µM*,-6,7%,.,?
SMILES,HepG2 viability,DT40 TDP1 no CPT,IL-1B inflam inh,TGFb inhibitor,TDP1 block,DT40 TDP1 CPT
COc1ccccc1C(=O)Nc1ccc(N2CCCCC2)cc1,-18%,?,-22,0%,4%,?
Cc1ccc(C(=O)CC(=O)COc2ccc(Cl)cc2)cc1,-21%,15µM*,0,0%,-5%,?
CCOC(=O)c1c(NC(=O)c2ccccc2Cl)sc2c1CCCC2,-35%,?,.,107%,-2%,?
COc1ccc(NC(C)=O)cc1S(=O)(=O)NCCc1ccccn1,-14%,5%,0,3%,-12%,-11%
C#CC[N+](C)(C)CCCCCCCC,-13%,?,-54*,-1%,3%,?
CC1CCN(C(=O)COC(=O)/C=C/c2ccco2)CC1,6%,?,7,-5%,20µM*,13%
O=C(CNC(=O)c1ccco1)NCC(c1ccco1)N1CCCCC1 (centres undefined),1%,14%,18,-5%,-1%,3%
Cc1nc(-n2nc(C)c(CCC(C)C)c2C)sc1C(=O)Nc1cccc(Cl)c1C,-3%,-13%,.,1%,-6%,0%
CCOC(=O)c1cc(S(=O)(=O)N2CCN(c3ccc(C(C)=O)cc3)CC2)[nH]n1,4%,16µM*,.,12%,2%,18µM*
CCOc1ccc(N(CC)S(=O)(=O)N2CCCC(C(=O)Nc3cc(Cl)ccc3OC)C2)cc1 (centres undefined),-24%,18µM*,.,?,-3%,?
CCOc1ccc(C(=O)c2cn(CC(=O)Nc3ccc4c(c3)OCCO4)c3ccc(OC)cc3c2=O)cc1,-3%,?,.,-18%,-4%,?
NC(=O)c1ccc(N2CCN(c3ccc(O)cc3)CC2)c([N+](=O)[O-])c1,1%,16µM*,11,-3%,5%,?
Cc1ccccc1Nc1c(-c2ccc(N3CCOCC3)cc2)nc2cccc(C)n12,-13%,?,.,-2%,4%[12.3 µM],?
CC(C)(C)NC(=O)C1(N2C(=O)c3ccccc3C2=O)CCCC1,-21%,0%,5,7%,.,10%
COc1ccc(S(=O)(=O)Nc2c(C)n(C)n(-c3ccccc3)c2=O)c(Cl)c1Cl,-6%,1%,26,-8%,.,-7%
Cc1nc2ncnn2c(N2CCN(C(c3ccccc3)c3ccccc3)CC2)c1C,-87%,13µM*,-8,?,6%,21µM*
Cc1nc([N+](=O)[O-])c(Br)n1CC(=O)c1cccc([N+](=O)[O-])c1,-30%,16µM*,-98*,-28%,-5%,15µM*
Cc1ccc(C(C(=O)NCc2ccco2)N(C(=O)CNC(=O)c2cccs2)c2c(C)cccc2C)cc1 (centres undefined),3%,?,-22,-2%,3%,?
